# Experimental data from PubChem BioAssay (NCATS).
# Records with an inconclusive call do not appear. Unmarked numbers belong to inactive results. The source made the active and inactive calls. Calls follow the shape of the dose curve; as a rule, active = well fitted inhibition curve with a large enough effect; inconclusive = small, poorly fitted or top-dose-only effect; inactive = flat fitted curve, though single readings scatter.
# System: AS120
# Experiment: qHTS profiling for inhibitors of Plasmodium falciparum proliferation (AID 504749); also: nearly all actives have a fitted effect of over 60% in size;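 as to activity, negative = inhibition: 0% = DMSO vehicle and full inhibition = artemisinin control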
# Conditions: P. falciparum in erythrocytes, SYBR Green DNA, 72 h; series mostly up to 28.7 µM; activity, negative = inhibition: at the top concentration
# In short: (§1)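 Quantitative HTS: compounds pinned into medium, infected erythrocytes added (0.3% parasitemia, 2.5% hematocrit), 72 h culture at 37 C under 5% CO2. Saponin/Triton lysis with SYBR Green I, overnight RT, then fluorescence read.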
# Potency is read from the fitted curve at half-maximal effect.
row,SMILES,"activity, negative = inhibition"
1,Nc1nc(F)nc2c1ncn2[C@@H]1O[C@H](CO)[C@@H](O)[C@H]1O,14.2%
2,CC1OC(OC2CCC3(C)C(CCC4C3CC(O)C3(C)C(C5=CC(=O)OC5)CCC43O)C2)CC(O)C1OC1CC(O)C(OC2CC(O)C(OC3OC(CO)C(O)C(O)C3O)C(C)O2)C(C)O1 (stereo not drawn),-2.8%
3,CC1OC(OCC2OC(Oc3c(-c4ccc(OCCO)c(OCCO)c4)oc4cc(OCCO)cc(O)c4c3=O)C(O)C(O)C2O)[C@@H](O)C(O)C1O (stereo partly drawn),-6.2%

# System: ATS189
# Experiment: as above
# Conditions: P. falciparum in erythrocytes, SYBR Green DNA, 72 h; series mostly up to 28.7 µM; activity, negative = inhibition: at the top concentration
# In short: as §1
SMILES,"activity, negative = inhibition",Potency
CCCCCCCCCCCCCCCC(=O)OC[C@H](O)[C@H]1OC[C@@H](O)[C@@H]1O,15%,–
CCCCC(=O)OCC(=O)[C@]1(O)Cc2c(O)c3c(c(O)c2[C@H](OC2CC(NC(=O)C(F)(F)F)C(O)C(C)O2)C1)C(=O)c1c(OC)cccc1C3=O (stereo partly drawn),–,3160 nM (active)
C[C@H]1OC(OC2C(O)[C@@H](O)C(OC3C(O)[C@@H](O)C(O)O[C@@H]3CO)O[C@@H]2CO)[C@H](O)C(O)C1N[C@H]1C=C(CO)[C@@H](O)[C@H](O)C1O (stereo partly drawn),2.76%,–
CCN(CC)CC(=O)Nc1c(C)cc(C)cc1C,-0.0482%,–
CC(=O)N[C@H]1[C@H](O[C@@H]2c3ccc(c(Cl)c3)Oc3cc4cc(c3O[C@@H]3O[C@H](CO)[C@@H](O)[C@H](O)C3C)Oc3ccc(cc3Cl)C[C@H]3NC(=O)[C@@H](N)c5ccc(O)c(c5)Oc5cc(O)cc(c5)[C@H](NC3=O)C(=O)N[C@H]4C(=O)N[C@H]3C(=O)N[C@@H]2C(=O)N[C@@H](C(=O)O)c2cc(O)cc(O[C@H]4O[C@H](CO)[C@@H](O)C(O)[C@@H]4O)c2-c2cc3ccc2O)O[C@H](CO)[C@@H](O)[C@@H]1O (stereo partly drawn),0.984% [at 12.8 µM],–
NC(=O)c1ncn(C2OC(CO)C(O)C2O)c1N (stereo not drawn),6.37%,–
C[C@H]1[C@@H](OC(=O)CCC(=O)O)OC2OC3(C)CC[C@H]4[C@H](C)CC[C@@H]1[C@@]24OO3 (stereo partly drawn),–,2.8 nM (active)
CC1(Cn2ccnn2)[C@H](C(=O)O)N2C(=O)C[C@H]2S1(=O)=O (stereo partly drawn),6.09%,–
CN(C)CC/C=C1\c2ccccc2COc2ccc(CC(=O)O)cc21,2.11%,–
CCCC(=O)O[C@]1(C(=O)COC(C)=O)CC[C@H]2C3C[C@H](F)C4=CC(=O)C=CC4(C)[C@@]3(F)[C@@H](O)CC21C (stereo partly drawn),1.93%,–
OCCN1CC(O)C(O)C(O)C1CO (stereo not drawn),0.711%,–
COc1cc2c(cc1O)CCN[C@@]21CS[C@H]2c3c(OC(C)=O)c(C)c4c(c3C(COC1=O)N1C2C2c3c(cc(C)c(OC)c3O)CC([C@@H]1O)N2C)OCO4 (stereo partly drawn),–,1 nM (active)
CC(CCC(=O)O)C1CCC2C3C(=O)C[C@@H]4CC(=O)CC[C@@]4(C)C3CC(=O)[C@]12C (stereo partly drawn),-0.668%,–
C[n+]1c2cc(N)ccc2cc2ccc(N)cc21,–,1120 nM (active)
O=C(OC[C@@H]1O[C@@](O)(COC(=O)c2cccnc2)[C@H](OC(=O)c2cccnc2)[C@H]1OC(=O)c1cccnc1)c1cccnc1,8.82%,–
O=[N+]([O-])O[C@H]1CO[C@H]2[C@@H]1OC[C@H]2O,13.8%,–
COc1cccc(OC)c1C(=O)NC1C(=O)N2C1SC(C)(C)C2C(=O)O (stereo not drawn),7.43%,–
NC[C@@H]1O[C@H](OC2[C@@H](CO)O[C@@H](OC3[C@H](O)[C@H](N)C[C@H](N)[C@H]3OC3O[C@H](CO)[C@@H](O)[C@H](O)[C@@H]3N)[C@H]2O)C(N)[C@H](O)[C@@H]1O (stereo partly drawn),7.33%,–
Cc1ccc(S(=O)(=O)NC(=O)NC(C)Cc2ccccc2)cc1 (stereo not drawn),16.6%,–
OCCOC[C@H]1O[C@H](OCCO)[C@H](OCCO)[C@@H](OCCO)[C@@H]1OCCO (tested in a mixture with another compound),11%,–

SMILES,"activity, negative = inhibition",Potency
C[S+](C)CC[C@H](N)C(=O)O,11.3%,–
CC[C@@H]1/C=C(\C)C[C@H](C)C[C@H](OC)[C@H]2O[C@@](O)(C(=O)C(=O)N3CCCC[C@H]3C(=O)O[C@H](/C(C)=C/[C@@H]3CC[C@H](Cl)[C@H](OC)C3)[C@H](C)[C@@H](O)CC1=O)[C@H](C)C[C@@H]2OC,1.7%,–
NC(=O)C1CC2(NC(=O)NC2=O)c2cc(F)ccc2O1 (stereo not drawn),12.5%,–
CN1[C@@H]2CC[C@@H]1CC(OC(=O)[C@H](CO)c1ccccc1)C2 (stereo partly drawn),-1.92%,–
CC[C@@]1(O)C[C@H](O[C@H]2C[C@@H](N(C)C)[C@@H](O[C@H]3C[C@@H](O)[C@@H](O[C@H]4CCC(=O)[C@@H](C)O4)[C@@H](C)O3)[C@@H](C)O2)c2c(cc3c(c2O)C(=O)c2c(O)cccc2C3=O)[C@H]1C(=O)OC,–,355 nM (active)
CCCCCCCCCCCC(=O)OCC(O)C1OCC(O)C1O (stereo not drawn),7.41%,–
C/C1=C2/[N-]C(C(CC(N)=O)[C@@]2(C)CCC(=O)NCC(C)OP(=O)([O-])O[C@H]2[C@@H](O)[C@@H](n3cnc4cc(C)c(C)cc43)O[C@@H]2CO)[C@]2(C)N=C(/C(C)=C3N=C(/C=C4N=C1C(CCC(N)=O)C\4(C)C)[C@@H](CCC(N)=O)[C@]\3(C)CC(N)=O)[C@@H](CCC(N)=O)[C@]2(C)CC(N)=O.CC(=O)O.[Co] (stereo partly drawn),2.06%,–
CC1(C)OC[C@@H]2O[C@@]3(C(=O)O)OC(C)(C)O[C@@H]3[C@@H]2O1,5.46%,–
Cc1ccccc1N1C(=O)c2cc(N)ccc2N/C1=C\F,-2.02%,–
CCC(C(=O)O)C1OC(C(C)C(O)C(C)C(=O)C(CC)C2OC3(C=CC(O)C4(CCC(C)(C5CCC(O)(CC)C(C)O5)O4)O3)C(C)CC2C)C(C)CC1C (stereo not drawn),–,158 nM (active)
O=C1C(I)=CC(=C(c2cc(I)c(O)c(I)c2)c2ccccc2C(=O)O)C=C1I,-4.69%,–
NC(=O)NC(CCC(=O)O)C(=O)O (stereo not drawn),21.2%,–
COC1CC2CCC(C)[C@](O)(O2)C(=O)C(=O)N2CCCCC2C(=O)OC(C(C)CC2CCC(O)C(OC)C2)CC(=O)C(C)/C=C(/C)C(O)C(OC)C(=O)C(C)CC(C)C=CC=C/C=C\1C (stereo partly drawn),–,3160 nM (active)
CC(=O)OCC(=O)[C@@]1(O)CCC2C3C[C@H](C)C4=CC(=O)C=CC4(C)C3C(O)CC21C (stereo partly drawn),-4.85%,–
CN[C@H](C)CCC=C(C)C,–,282 nM (active)
CC1(C)C2CC[C@]1(C)[C@@H](O)C2,10.1%,–
OCC1O[C@H](Oc2ccc(O)cc2)C(O)C(O)C1O (stereo partly drawn),6.86%,–
Nc1nc(F)nc2c1ncn2[C@@H]1O[C@H](CO)[C@@H](O)[C@H]1O,9.27%,–
CC1OC(OC2CCC3(C)C(CCC4C3CC(O)C3(C)C(C5=CC(=O)OC5)CCC43O)C2)CC(O)C1OC1CC(O)C(OC2CC(O)C(OC3OC(CO)C(O)C(O)C3O)C(C)O2)C(C)O1 (stereo not drawn),10.1%,–
CC1OC(OCC2OC(Oc3c(-c4ccc(OCCO)c(OCCO)c4)oc4cc(OCCO)cc(O)c4c3=O)C(O)C(O)C2O)[C@@H](O)C(O)C1O (stereo partly drawn),-25.6%,–
